The source of these data is a collection of fitness landscapes (doi:10.1016/j.celrep.2020.107928).

In all, about 81,000 sequences were measured (“one-hybrid fitness for binding parS DNA”: median about -0.17, highest 2% from about 0.51 on). This excerpt belongs to a sample that is enriched for the highest values. Where only a bound is given, the exact number is not on record here.

Sequences and labels used below:
B1: Caulobacter ParB omega fusion; a variant is named by its letters at X, in order, B8GW30 (parent)
chain: MESVVVGEPGMSEGRRGLGRGLSALLGEVDAAPAQAPGEQLGGSREAPIEILQRNPDQPRRTFREEDLEDLSNSIREKGVLQPILVRPSPDTAGEYQIVAGERAWRAAQRAGLKTVPIMVRELDDLAVLEIGIIENVQRADLNVLEEALSYKVLMEKFERTQENIAQTIGKSXSHVANXMRLLXLPDEVQSYLVSGELTAXHARAIAAAADPVALAKQIIEGGLSVRETEALARKAPNLSAGKSKGGRPPRVKDTDTQALESDLSSVLGLDVSIDHRGSTGTLTITYATLEQLDDLCNRLTRGI

The experiment covers variants of B1. Briefly: one-hybrid fitness for binding parS DNA (scaled: cognate 1, non-cognate 0); higher = stronger binding. Conditions: with parS DNA site. In a few lines:
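Selection: bacterial one-hybrid in E. coli USO, HIS3 reporter with the site 19 bp from the promoter, 48 hours at 37°C on M9-minus-histidine plus 0.1 mM IPTG and 5 mM 3-AT. Libraries were Caulobacter ParB with four randomised specificity codons, sequenced on Illumina before and after selection. Fitness is the rescaled log change in variant-to-wild-type read ratio, anchored to the cognate and non-cognate sites.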
KHMR: the “one-hybrid fitness for binding parS DNA” value was at most 0.2.
As to VHNS, the “one-hybrid fitness for binding parS DNA” value was at most 0.2.
In the case of QCGM, the “one-hybrid fitness for binding parS DNA” value is at most 0.2.
Consider MVQC, for which the “one-hybrid fitness for binding parS DNA” value is at most 0.2.
For the variant PQQE, the “one-hybrid fitness for binding parS DNA” value was at most 0.2.
For the variant MRLA, the “one-hybrid fitness for binding parS DNA” value was at most 0.2.
Next, PVER: at most 0.2; RYDR: at most 0.2; RYDT: 0.79.
On to RYDF, for which the “one-hybrid fitness for binding parS DNA” value is at most 0.2.
Regarding RYHH, the “one-hybrid fitness for binding parS DNA” value was determined as 0.213.
Next, RYQY: 0.422; RYQQ: at most 0.2; RYHT: 0.889.
On to RYHP, for which the “one-hybrid fitness for binding parS DNA” value is at most 0.2.
Turning to RYQT, the “one-hybrid fitness for binding parS DNA” value came to 0.853.
VVQF: the “one-hybrid fitness for binding parS DNA” value is at most 0.2.
Then QNYM, with at most 0.2.
Take DLKH: the “one-hybrid fitness for binding parS DNA” value is at most 0.2.
In the case of LLYM, the “one-hybrid fitness for binding parS DNA” value is at most 0.2.
On to LLNS, for which the “one-hybrid fitness for binding parS DNA” value was at most 0.2.
QAGT: the “one-hybrid fitness for binding parS DNA” value is at most 0.2.
Turning to RTPD, the “one-hybrid fitness for binding parS DNA” value is at most 0.2.
For the variant RTIT, the “one-hybrid fitness for binding parS DNA” value stood at 0.813.
Consider RTPY, for which the “one-hybrid fitness for binding parS DNA” value stood at 0.221.
For RTIN, the “one-hybrid fitness for binding parS DNA” value came out at 0.355.
In the case of RTPT, the “one-hybrid fitness for binding parS DNA” value was 0.558.
Next, RTID: 0.203; PDAC: at most 0.2; RTWY: 0.521.
Then RPWY, with at most 0.2.
Consider RSWY, for which the “one-hybrid fitness for binding parS DNA” value is 0.422.
With RAWY, the “one-hybrid fitness for binding parS DNA” value came out at 0.512.
RCWY: the “one-hybrid fitness for binding parS DNA” value was 0.513.
Next, IEES: at most 0.2; IWRM: at most 0.2; RRIW: at most 0.2.
Take VLVG: the “one-hybrid fitness for binding parS DNA” value was at most 0.2.
Next, RWLM: at most 0.2; RWIC: 0.521.
With RWLC, the “one-hybrid fitness for binding parS DNA” value came to 0.658.
Regarding RWGC, the “one-hybrid fitness for binding parS DNA” value came to 0.61.
As to RWLK, the “one-hybrid fitness for binding parS DNA” value was at most 0.2.
On to RWHY, for which the “one-hybrid fitness for binding parS DNA” value was 0.275.
As to RWGK, the “one-hybrid fitness for binding parS DNA” value is at most 0.2.
With RWHC, the “one-hybrid fitness for binding parS DNA” value was found to be 0.733.
For the variant RWPC, the “one-hybrid fitness for binding parS DNA” value worked out at 0.337.
Consider RWIN, for which the “one-hybrid fitness for binding parS DNA” value is at most 0.2.
Next, RWGN: at most 0.2; RWHQ: at most 0.2; CKVC: at most 0.2.
Turning to IMHG, the “one-hybrid fitness for binding parS DNA” value was at most 0.2.
With QMQR, the “one-hybrid fitness for binding parS DNA” value is at most 0.2.
With ATLN, the “one-hybrid fitness for binding parS DNA” value is at most 0.2.
Then RPRL, with at most 0.2.
Turning to ASCK, the “one-hybrid fitness for binding parS DNA” value was at most 0.2.
In the case of TRPS, the “one-hybrid fitness for binding parS DNA” value was at most 0.2.
Then GPIF, with at most 0.2.
On to WAKY, for which the “one-hybrid fitness for binding parS DNA” value was at most 0.2.
Next, RWCC: 0.636.
On to RWSY, for which the “one-hybrid fitness for binding parS DNA” value worked out at 0.338.
Consider RWCD, for which the “one-hybrid fitness for binding parS DNA” value is at most 0.2.
As for RWRC, the “one-hybrid fitness for binding parS DNA” value came out at 0.895.
Next, RWSK: at most 0.2.
Consider RWSC, for which the “one-hybrid fitness for binding parS DNA” value worked out at 0.788.
Turning to RWQQ, the “one-hybrid fitness for binding parS DNA” value is at most 0.2.
Next, RWRD: at most 0.2; RWQC: 0.73.
RWQR: the “one-hybrid fitness for binding parS DNA” value is at most 0.2.
Turning to RWRH, the “one-hybrid fitness for binding parS DNA” value is 0.223.
Consider RWCK, for which the “one-hybrid fitness for binding parS DNA” value was at most 0.2.
Regarding ADHG, the “one-hybrid fitness for binding parS DNA” value was at most 0.2.
With DYYC, the “one-hybrid fitness for binding parS DNA” value was at most 0.2.
Regarding LWRS, the “one-hybrid fitness for binding parS DNA” value is at most 0.2.
In the case of VTPY, the “one-hybrid fitness for binding parS DNA” value is at most 0.2.
Then PYRW, with at most 0.2; and MYTG, with at most 0.2; and RWWM, with at most 0.2.
RWYD: the “one-hybrid fitness for binding parS DNA” value is at most 0.2.
Take RWYP: the “one-hybrid fitness for binding parS DNA” value is at most 0.2.
For the variant RWYC, the “one-hybrid fitness for binding parS DNA” value amounted to 0.662.
Turning to RWWC, the “one-hybrid fitness for binding parS DNA” value was 0.521.
Then NWWC, with at most 0.2.
As for GTFW, the “one-hybrid fitness for binding parS DNA” value is at most 0.2.
SPEV: the “one-hybrid fitness for binding parS DNA” value is at most 0.2.
Next, GWNS: at most 0.2.
Then RHSC, with 0.924.
Regarding RHNP, the “one-hybrid fitness for binding parS DNA” value is at most 0.2.
For the variant RHNN, the “one-hybrid fitness for binding parS DNA” value came to 0.386.
As to RHSH, the “one-hybrid fitness for binding parS DNA” value was at most 0.2.
For the variant RHSD, the “one-hybrid fitness for binding parS DNA” value was at most 0.2.
Take RHRC: the “one-hybrid fitness for binding parS DNA” value was determined as 0.879.
Regarding RHRR, the “one-hybrid fitness for binding parS DNA” value is at most 0.2.
As for RHDY, the “one-hybrid fitness for binding parS DNA” value was 0.397.
Then RHNC, with 0.871; and RHDC, with 0.878.
As to RHDM, the “one-hybrid fitness for binding parS DNA” value stood at 0.254.
In the case of RHRQ, the “one-hybrid fitness for binding parS DNA” value is at most 0.2.
For GRGR, the “one-hybrid fitness for binding parS DNA” value is at most 0.2.
As for PQPN, the “one-hybrid fitness for binding parS DNA” value is at most 0.2.
In the case of DESG, the “one-hybrid fitness for binding parS DNA” value is at most 0.2.
For ATAA, the “one-hybrid fitness for binding parS DNA” value was at most 0.2.
Take TIDL: the “one-hybrid fitness for binding parS DNA” value is at most 0.2.
FQIS: the “one-hybrid fitness for binding parS DNA” value was at most 0.2.
As for YIVC, the “one-hybrid fitness for binding parS DNA” value is at most 0.2.
Consider CDYG, for which the “one-hybrid fitness for binding parS DNA” value is at most 0.2.
Then TKDN, with at most 0.2; and ASNP, with at most 0.2.
With RHCF, the “one-hybrid fitness for binding parS DNA” value is at most 0.2.
For RHCC, the “one-hybrid fitness for binding parS DNA” value was 0.869.
Next, RHLY: 0.428; RHYC: 0.92.
As for RHHC, the “one-hybrid fitness for binding parS DNA” value is 0.934.
In the case of RHHY, the “one-hybrid fitness for binding parS DNA” value came to 0.4.
Consider RHLC, for which the “one-hybrid fitness for binding parS DNA” value was 0.928.
Turning to RHHM, the “one-hybrid fitness for binding parS DNA” value came out at 0.266.
Consider RHLK, for which the “one-hybrid fitness for binding parS DNA” value is at most 0.2.
For the variant RHCY, the “one-hybrid fitness for binding parS DNA” value stood at 0.371.
As for RHYR, the “one-hybrid fitness for binding parS DNA” value was at most 0.2.
As for RHYF, the “one-hybrid fitness for binding parS DNA” value was determined as 0.211.
Consider WTHL, for which the “one-hybrid fitness for binding parS DNA” value is at most 0.2.
In the case of QEVD, the “one-hybrid fitness for binding parS DNA” value is at most 0.2.
Next, DTTH: at most 0.2; VQAA: at most 0.2.
Next, DVLS: at most 0.2; THPF: at most 0.2.
Next, RYFM: 0.264.
In the case of RYFY, the “one-hybrid fitness for binding parS DNA” value is 0.43.
Regarding RYAQ, the “one-hybrid fitness for binding parS DNA” value is at most 0.2.
With RYFG, the “one-hybrid fitness for binding parS DNA” value is 0.932.
RYAY: the “one-hybrid fitness for binding parS DNA” value turned out to be 0.425.
Then RYAG, with 0.982; and VACC, with at most 0.2.
TPLH: the “one-hybrid fitness for binding parS DNA” value is at most 0.2.
For GCSG, the “one-hybrid fitness for binding parS DNA” value was at most 0.2.
On to IIPI, for which the “one-hybrid fitness for binding parS DNA” value is at most 0.2.
Turning to PYAK, the “one-hybrid fitness for binding parS DNA” value is at most 0.2.
For IRPT, the “one-hybrid fitness for binding parS DNA” value is at most 0.2.
RQEN: the “one-hybrid fitness for binding parS DNA” value worked out at 0.379.
As to RQET, the “one-hybrid fitness for binding parS DNA” value stood at 0.719.
With RQES, the “one-hybrid fitness for binding parS DNA” value is 0.962.
For RQEC, the “one-hybrid fitness for binding parS DNA” value was found to be 0.829.
RQEK: the “one-hybrid fitness for binding parS DNA” value was at most 0.2.
As for RQEP, the “one-hybrid fitness for binding parS DNA” value is at most 0.2.
As for RQED, the “one-hybrid fitness for binding parS DNA” value is at most 0.2.
Then RQEM, with 0.255.
Then RQER, with at most 0.2; and RQEH, with 0.281.
Regarding RQEQ, the “one-hybrid fitness for binding parS DNA” value worked out at 0.223.
Turning to RQEG, the “one-hybrid fitness for binding parS DNA” value is 0.89.
As to KSGF, the “one-hybrid fitness for binding parS DNA” value is at most 0.2.
For the variant HSSQ, the “one-hybrid fitness for binding parS DNA” value is at most 0.2.
Then MISR, with at most 0.2.
